This is an account of results in PubChem BioAssay (NCATS).

Records with an inconclusive call do not appear. Unmarked numbers belong to inactive results. Active and inactive are the calls of the source. Calls follow the shape of the dose curve; as a rule, active = well fitted inhibition curve with a large enough effect; inconclusive = small, poorly fitted or top-dose-only effect; inactive = flat fitted curve, though single readings scatter. Where a SMILES comes first, the peptide text is derived from it. [ ]: non-standard residue; d: D form. Nle = CCCC[C@H](N)C(=O)O

The assay deals with Zika virus NS2B-NS3 protease. The assay can be described thus: Primary screen GU AMC qHTS for Zika virus inhibitors (AID 1347154).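 Also: 0% = no-inhibitor control and -100% = no-enzyme control; nearly all actives have a fitted effect of over 70% in size.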 The settings on record: Zika NS2B-NS3 unlinked protease, AMC fluorogenic substrate; series mostly up to 54.1 µM; activity change, negative = inhibition: at the top concentration. The method, boiled down:
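Fluorogenic AMC-substrate cleavage by noncovalent NS2B-NS3 protease complex (25 nM, pH 8.0 Tris buffer with Tween 20) followed for 15 minutes at room temperature (~20% conversion). Percent inhibition from ex340/em450 signal change, fitted by 4-parameter Hill equation.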
For orientation: Quantitative high-throughput screening tests each substance at several concentrations.
Regarding `O=C(O)[C@@H]1CN[C@@H](C(=O)O)C1`, the “activity change, negative = inhibition” value was 8.75%.
For the compound `CC(C)c1cnc(NC(=O)Cc2ccccc2)s1`, the “activity change, negative = inhibition” value was 11.6%.
Regarding `CCCCCCCC/C=C\CCCCCCCC(=O)OC[C@H](CO)OC(C)=O`, the activity change, negative = inhibition is 16.8% [at 6.83 µM].
Consider `CCCCCCCC/C=C\CCCCCCCCOC[C@H](COP(=O)([O-])OCC[N+](C)(C)C)OC(C)=O`, for which the activity change, negative = inhibition was 11.8% [at 6.83 µM].
`CCCCC/C=C\C\C=C/C=C/C=C/[C@@H](SC[C@H](NC(=O)CC[C@H](N)C(=O)O)C(=O)NCC(=O)O)[C@@H](O)CCCC(=O)O`: the activity change, negative = inhibition is 8.51% [at 0.59 µM].
Turning to `CC(C)n1nnc2cc(C(=O)O)ccc21`, the “activity change, negative = inhibition” value was 24.9%.
`CNc1ncnc2c1ncn2[C@H]1C[C@H](O)[C@@H](CO)O1`: the “activity change, negative = inhibition” value was 10.6%.
Still for that read-out and setting: the same measure for `CCCC[C@@H](C=O)NC(=O)[C@H](CC(C)C)NC(=O)[C@H](CC(C)C)NC(C)=O` (Ac-Leu-Leu-[Nle]-aldehyde): 10.8%; for `O=Nc1ccc(O)c2ncccc12`: 1.72%.
Same read-out and setting: the same measure for `O=C(O)c1ccncc1`: 4.68%.
In the case of `COC1C(O)C(CO)OC1n1cnc2c(NC3CCCCC3)ncnc21` (stereo not given), the “activity change, negative = inhibition” value was 21.4%.
The same measure, in the same setting: the same measure for `CC(C)[C@H]1c2ccc(F)cc2CC[C@@]1(CCN(C)CCCc1nc2ccccc2[nH]1)OC(=O)C1CC1`: -1.21%; for `Cc1ccc2c(c1)C(=O)C1(O)CCN(c3ccccc3)C1=N2` (stereo not given): 9.98% [at 104 µM].
In the case of `CCCCCCCC/C=C\CCCCCCCC(=O)OC[C@@H](O)COP(=O)(O)O`, the activity change, negative = inhibition was 20.5% [at 6.83 µM].
Same read-out and setting: the same measure for `CC(C)ON(CC(=O)NO)S(=O)(=O)c1ccc(-c2ccccc2)cc1`: -4.98%; for `NCCn1oc(=O)[nH]c1=O`: 10.5%.
The same measure, in the same setting: the value for `CCCC1OC2CC3C4CCC5=CC(=O)C=CC5(C)C4C(O)CC3(C)C2(C(=O)CO)O1` (stereo not given) was 1.3%; that for `CC(C)n1cnc2c(NCc3ccccc3)nc(NCCO)nc21` was 5.26%.
Consider `NS(=O)(=O)c1nn2cc(-c3ccccc3)nc2s1`, for which the “activity change, negative = inhibition” value is -0.03%.
Same read-out and setting: the value for `COc1ccc(C2CC(c3c(O)cc(C)oc3=O)=NCCS2)c(OC)c1` (stereo not given) was 7.7%; that for `Nc1nc2c(ncn2[C@@H]2O[C@H](COP(=O)(O)OP(=O)(O)O)[C@@H](O)[C@H]2O)c(=O)[nH]1` was 11.3%.
Regarding `C[C@H](CCC(=O)NCCS(=O)(=O)O)C1CC[C@H]2C3CC[C@@H]4C[C@H](O)CC[C@]4(C)C3C[C@H](O)[C@]12C` (stereo not given in full), the “activity change, negative = inhibition” value was 9.04%.
Take `COc1ccc(CCCOC(Cn2ccnc2)c2ccc(OC)cc2)cc1` (stereo not given): the Potency entry was “inactive”.
Take `CC(=O)NC1C(OC2OC(CC(O)C3OC([N+]4=CCC(=O)NC4=O)C(O)C3O)C(O)C(O)C2NC(=O)/C=C/CCCCCCCCC(C)C)OC(CO)C(O)C1O` (stereo not given): the “activity change, negative = inhibition” value was 19.4% [at 25.8 µM].
For the compound `Cc1[nH]c(/C=C2/C(=O)Nc3ccc(S(=O)(=O)Cc4c(Cl)cccc4Cl)cc32)c(C)c1C(=O)N1CCCC1CN1CCCC1` (stereo not given), the “activity change, negative = inhibition” value is 4.58%.
On the same count and under the same terms, the same measure for `Cc1ccc(/C=C2/CNC/C(=C\c3ccc(C)cc3)C2=O)cc1`: 14.2%; for `CC[C@H](C)[C@H](NC(=O)[C@H](C)NC(=O)[C@H](CC(N)=O)NC(=O)[C@H](CCCCN)NC(=O)[C@H](Cc1ccccc1)NC(=O)[C@H](CC(C)C)NC(=O)[C@@H](NC(=O)[C@@H](NC(=O)[C@H](CC(C)C)NC(=O)[C@@H]1CCCN1C(=O)[C@@H](NC(=O)[C@H](CCC(N)=O)NC(=O)[C@H](CO)NC(=O)[C@H](CCCCN)NC(=O)[C@H](CCC(=O)O)NC(=O)[C@H](CO)NC(=O)[C@@H](NC(=O)[C@H](CCSC)NC(=O)[C@H](Cc1ccccc1)NC(=O)CNC(=O)CNC(=O)[C@@H](N)Cc1ccc(O)cc1)[C@@H](C)O)[C@@H](C)O)C(C)C)[C@@H](C)O)C(=O)N[C@H](C(=O)N[C@@H](CCCCN)C(=O)N[C@@H](CC(N)=O)C(=O)N[C@@H](C)C(=O)N[C@@H](Cc1ccc(O)cc1)C(=O)N[C@@H](CCCCN)C(=O)N[C@@H](CCCCN)C(=O)NCC(=O)N[C@@H](CCC(=O)O)C(=O)O)[C@@H](C)CC`: 2.8% [at 6.83 µM].
Consider `CN1C/C(=C/c2ccc(B(O)O)cc2)C(=O)/C(=C/c2ccc(B(O)O)cc2)C1`, for which the “activity change, negative = inhibition” value was -6.4%.
Still for that read-out and setting: the same measure for `O=[N+]([O-])c1cc2nc(O)c(O)nc2cc1[N+](=O)[O-]`: 3.2%; for `N[C@@]1(C(=O)O)CO[C@H]2[C@H](C(=O)O)[C@H]21`: 23%; for `CCCCC(C)(O)C/C=C/[C@H]1[C@H](O)CC(=O)[C@@H]1CCCCCCC(=O)O` (stereo not given in full): 14% [at 6.83 µM].
Turning to `CCCCCCCCCCCCCCCC(=O)OCC(COP(=O)(O)O)OC(=O)CCCCCCCCCCCCCCC` (stereo not given), the activity change, negative = inhibition is 13.2% [at 6.83 µM].
As for `N#CC(C#N)=C(N)/C(C#N)=C/c1ccc2[nH]ccc2c1`, the Potency result was “inactive”.
On to `CC[C@]1(O)C[C@@H]2CN(CCc3c([nH]c4ccccc34)[C@@](C(=O)OC)(c3cc4c(cc3OC)N(C)C3[C@]45CCN4CC=C[C@](CC)(C45)[C@@H](OC(C)=O)[C@]3(O)C(=O)OC)C2)C1` (stereo not given in full), for which the “activity change, negative = inhibition” value was 11.4% [at 25.8 µM].
Still for that read-out and setting: the same measure for `CCCCc1nc2ccn(CC(=O)N(C)C)c(=O)c2n1Cc1ccc(-c2ccccc2-c2nn[nH]n2)cc1`: 24.4%; for `CC(C)C[C@H](NC(=O)[C@H](CCCCN)NC(=O)[C@H](CCCNC(=N)N)NC(=O)[C@H](C)NC(=O)[C@H](CO)NC(=O)[C@H](CCCCN)NC(=O)[C@H](CCCNC(=N)N)NC(=O)[C@H](C)NC(=O)CNC(=O)[C@@H](NC(=O)[C@H](Cc1ccccc1)NC(=O)CNC(=O)CNC(=O)[C@@H](N)Cc1ccccc1)[C@H](C)O)C(=O)N[C@@H](C)C(=O)N[C@@H](CC(N)=O)C(=O)N[C@@H](CCC(N)=O)C(=O)O`: -13.5% [at 6.83 µM]; for `CC(C)[C@@H]1NC(=O)[C@H](Cc2ccccc2)NC(=O)[C@@H](CC(=O)O)NC(=O)CNC(=O)[C@H](CCCNC(=N)N)NC1=O`: 16.2%.
On the same count and under the same terms, the value for `CNCC(=O)NCC(=O)N[C@@H](Cc1ccccc1)C(=O)N[C@@H](CC(C)C)C(=O)O` (HELM PEPTIDE1{[Sar].G.F.L}$$$$V2.0) was 7.91% [at 6.83 µM].
Still for that read-out and setting: the same measure for `CCCCCCCCCC(=O)N[C@H](CN1CCOCC1)[C@H](O)c1ccccc1`: 6.71% [at 6.83 µM].
For `COc1oc(=O)c2cc(N)ccc2c1Cl`, the “activity change, negative = inhibition” value was 6.12%.
